Bim-Bfl-1: human Bim-Bfl-1 interaction inhibition; AID 1008; inhibition, % at 10 µM; 0.12% of 190,000 active; Q16548; Bead-based flow cytometry, Bim-Bfl-1 binding inhibition;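 note: 0% = wells without compound plus tracer and 100% = blocker peptide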
Target sequence (Q16548 whole entry, looked up): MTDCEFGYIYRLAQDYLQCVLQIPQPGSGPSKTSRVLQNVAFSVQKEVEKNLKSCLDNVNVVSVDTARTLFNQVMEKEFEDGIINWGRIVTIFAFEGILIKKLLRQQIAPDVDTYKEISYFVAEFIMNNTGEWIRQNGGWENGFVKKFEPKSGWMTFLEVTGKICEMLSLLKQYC
Bim-Bcl-B: human Bim-Bcl-B interaction inhibition | inhibition, % at 10 µM | AID 951 | bead-based flow cytometry, Bim peptide-Bcl-B binding | 0.073% of 190,000 active;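 note: 0% = tracer peptide without compound and 100% = reference inhibitor peptide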
Bcl-W Bim block: human Bim-Bcl-W interaction inhibition; Q92843; AID 952; inhibition, % at 10 µM; bead-based flow cytometry, Bim peptide-Bcl-W binding; 0.02% of 190,000 active;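 note: 0% = bound tracer without compound and 100% = peptide blocker; higher means less fluorescent Bim peptide bound to Bcl-W beads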
Bcl-XL Bim block: human Bim-Bcl-XL interaction inhibition. Q07817. Bim peptide-Bcl-XL binding, bead flow cytometry, fluorescence. inhibition, % at 10 µM. 0.04% of 190,000 active. AID 1007
Bim-Bcl-2: disrupts Bim peptide binding to human Bcl-2; P10415; Bead-based flow cytometry, Bim peptide-Bcl-2 binding; inhibition, % at 10 µM; 0.06% of 190,000 active; in the data active = inhibition above about 40%;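 note: 0% = no compound wells with probe peptide and 100% = reference peptide inhibitor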
Target sequence (P10415 whole entry, looked up): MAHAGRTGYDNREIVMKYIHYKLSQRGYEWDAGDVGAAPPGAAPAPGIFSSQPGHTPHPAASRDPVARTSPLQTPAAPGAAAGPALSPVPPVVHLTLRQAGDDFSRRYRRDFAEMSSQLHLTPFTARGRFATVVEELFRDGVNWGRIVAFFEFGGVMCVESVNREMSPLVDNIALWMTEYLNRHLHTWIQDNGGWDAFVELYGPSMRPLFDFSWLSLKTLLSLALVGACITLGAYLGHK
An asterisk follows results filed as active; . = not tested or not shown. Shown are actives, neighbours in structure and some others; about 0.2% of the full set was active somewhere. Cut-off read from the data, not from the text of the source, unless noted: active = inhibition above about 40%.

SMILES	Bim-Bfl-1	Bim-Bcl-B	Bcl-W Bim block	Bcl-XL Bim block	Bim-Bcl-2
Cc1cc(C)c2c(c1)[C@@H]1C=CC[C@@H]1[C@H](c1ccc(S(=O)(=O)N3CCOCC3)cc1)N2	53*	6	25	10	21
COC(=O)c1ccccc1N(C)S(=O)(=O)c1cc2c(cc1C)OCC(=O)N2	-6	-6	-4	-4	0
O=C(COC(=O)c1cc(S(=O)(=O)N2CCCCC2)ccc1N1CCOCC1)NCCc1ccc(F)cc1	-13	-7	0	-5	-2
NC(=O)CSc1nnc(Cn2cnc3ccccc32)o1	65*	-2	36	16	10
Cc1c(NC(=O)C(C)OC(=O)c2ccc([N+](=O)[O-])s2)c(=O)n(-c2ccccc2)n1C (stereo not given)	-2	0	-6	-5	-5
O=C(Cn1cncc1-c1ccc([N+](=O)[O-])cc1)Nc1ccccc1F	42*	25	14	15	34
CCN1C(=O)/C(=C/C=C2\C=CN(CC)c3ccccc32)SC1=S	50*	-11	21	10	23
O=C1C(Nc2ccc(O)cc2)=C/C(=N/S(=O)(=O)c2cccs2)c2ccccc21	-8	-10	-2	-10	-3
CC(C)(C)C1=CC(=O)C(=O)C(C(C)(C)C)=C1	56*	2	9	0	18
CC(=O)NC1=C(NC2CCS(=O)(=O)C2)C(=O)c2ccccc2C1=O (stereo not given)	41*	6	14	2	6
Cc1ccc(C(=O)Nc2cc3ccccc3oc2=O)cc1	-11	-6	-1	-4	-1
Cc1cccn2c(=O)c3cc(C(N)=S)c(=N)n(CCCN4CCOCC4)c3nc12	50*	48*	16	9	7
COC(=O)c1ccc(/C=N/NC(=O)CC(=O)NCc2cccnc2)cc1	32	51*	5	3	54*
Cc1ccc(Cl)cc1N(Cc1ccc(C(=O)NCc2cccnc2)cc1)S(=O)(=O)c1ccccc1	-2	-1	-3	-1	-2
O=C(NC1=C(NC2CCS(=O)(=O)C2)C(=O)c2ccccc2C1=O)c1ccccc1 (stereo not given)	56*	7	22	5	11
N#CC(C#N)=C1C=CC=CN1/C(=C\c1ccccc1)C(=O)c1cccs1	6	-1	-3	-1	4
Nc1ccc(N2CCN(CCCCN3C(=O)C4CCCN4C3=O)CC2)cc1 (stereo not given)	8	63*	25	24	12
O=C(Nc1nccs1)C1Cc2ccccc2CN1S(=O)(=O)c1ccc(F)cc1 (stereo not given)	0	-2	-2	-2	-4
CN(C(=O)COC(=O)c1ccc(=O)n(Cc2ccccc2)n1)c1ccccc1	-5	-1	1	0	0
CCN1C(=O)/C(=C2/C=CC=CN2C)SC1=S	-13	-5	0	-18	-8
Cc1ccc2cc(C)c(Sc3nnnn3-c3ccccc3)nc2c1	40*	23	28	42*	26
COc1cc(CNc2ccc(N3CCCC3)cc2)cc(Cl)c1OC	48*	-15	19	-2	15
CCOc1cc2[nH]c(=O)n(CCCC(=O)N(C)Cc3ccccc3)c(=O)c2cc1OCC	-9	-9	0	-1	-2
Cc1ccc(NC(=O)CSCC(=O)NCCc2ccccn2)c(C)c1	-5	-3	-3	-1	-2
COc1cccc(C(=O)/C=C/Nc2ccc(S(=O)(=O)Nc3onc(C)c3C)cc2)c1	53*	78*	17	3	82*
SMILES	Bim-Bfl-1	Bim-Bcl-B	Bcl-W Bim block	Bcl-XL Bim block	Bim-Bcl-2
COc1ccc(CCNC(=O)c2ccc3nc(-c4ccco4)c(-c4ccco4)nc3c2)cc1OC	42*	0	19	6	11
CCn1c(/N=C/c2ccccc2NS(=O)(=O)c2ccc(C)cc2)nc2ccccc21	-9	-2	-7	-7	-1
O=C(N/N=C/c1ccc(O)c(O)c1O)/C(=C/c1ccc([N+](=O)[O-])cc1)NC(=O)c1ccccc1	41*	9	27	5	21
O=C(CSc1nnc(-c2ccc(Cl)cc2)n1-c1ccc(Cl)cc1)N/N=C/c1ccco1	-11	-3	0	-5	-9
COc1ccc(OC)c(NC(=O)CCCN2C(=S)NC(C)(C)CC2C)c1 (stereo not given)	50*	54*	42*	49*	43*
Cc1ccc(Nc2nc(CSc3nnc(-c4cccnc4)n3-c3ccccc3C)cs2)cc1	42*	14	25	32	29
O=C(COC(=O)CCCN=C1NS(=O)(=O)c2ccccc21)NC(=O)NC1CCCC1	36	105*	72*	105*	97*
Cc1ccc(NC(=O)/C(=C\c2ccc([N+](=O)[O-])cc2)NC(=O)c2ccccc2)cc1	-2	0	-2	-7	-1
CCc1cc2ccc(C)cc2nc1SCC(=O)Nc1c[nH]c(=O)[nH]c1=O	5	-1	-2	0	0
Cc1nc2ccccc2n1C1CCN(CC(=O)NCc2ccc(F)cc2)CC1	30	64*	1	1	59*
O=C(O)c1ccc(NC2=C/C(=N/S(=O)(=O)c3ccccc3)c3ccccc3C2=O)cc1	47*	-21	19	2	12
Nc1nc(CCOc2ccc(F)cc2)cs1	-4	-6	-5	-2	-3
O=C(CSc1ncccc1C(=O)O)NC12CC3CC(CC(C3)C1)C2	-4	-4	-1	-2	-6
O=C(c1cc(=O)c2ccccc2o1)N1CCN(c2ccccc2F)CC1	58*	52*	58*	37	66*
COc1cccc(CC2(CO)CCCN(Cc3sc(N4CCCC4)nc3Cl)C2)c1 (stereo not given)	-4	-6	0	-5	-1
COc1ccc(OC2C(=O)N(Cc3ccc4c(c3)OCO4)C2c2sccc2C)cc1 (stereo not given)	-3	-2	-1	0	-2
COc1ccc2cc3c(N)c(C(=O)NCc4ccco4)sc3nc2c1	4	-2	-1	0	1
O=C(Nc1ccc2nc(-c3ccco3)c(-c3ccco3)nc2c1)N1CCCCCC1	54*	10	35	19	31
CNC(=O)/C(C#N)=C/c1ccc(-c2ccccc2[N+](=O)[O-])o1	2	0	6	5	1
O=C(COC(=O)c1c[nH]c(=O)[nH]c1=O)Nc1ccccc1	-10	-8	-3	-1	-3
CC(C)n1nnnc1SCC(=O)N1CCN(C(=O)c2ccco2)CC1	-2	93*	31	50*	18
Cc1ccc(CNC(=O)CCCC(=O)Nc2cc(C)on2)cc1	-7	-8	-4	-4	-3
O=C1c2ccccc2C(=O)N1c1cccc2cccnc12	40*	23	24	36	30
O=C(COc1ccc(Br)cc1CNC1CCCCC1)NCCc1ccccc1	54*	67*	-7	1	78*
O=C(NCc1ccco1)C1CC2CCC1C2 (stereo not given)	2	2	4	47*	1
CN(C)S(=O)(=O)N(CC(=O)Nc1ccccc1C(F)(F)F)c1ccccc1	.	.	17	19	86*
Cc1ccc(/C=N/NC(=O)CSc2nnc(-c3ccccc3)n2-c2ccc(Cl)cc2)o1	1	-42	-3	-2	-1

High-throughput results deposited in PubChem by NMMLSC.
